Compound activity from PubChem BioAssay.
Most compounds without a hit are left out; they make up all but 6.5% or so of the library.
Marburg entry inh: blocks Marburg virus binding to or entry into cells. Marburg virus pseudotyped entry inhibition, cell reporter. Potency, µM (highest dose often 37.8 µM), for inactives: at the highest dose activity change, negative = inhibition, usual class: inhibitors. 300,000 compounds, 1.8% hits. AID 540276; calls by dose curve; tested in HEK293 cells; further: potency means the concentration at half of the fitted maximal effect
VACV Venus inh: inhibitors of vaccinia virus (Venus reporter). 330,000 compounds, 0.46% hits. Vaccinia virus Venus reporter expression, fluorescence. Potency, µM (highest dose often 36.5 µM), for inactives: top-dose activity change, negative = inhibition, actives largely listed as inhibitors; calls by dose curve; tested in A549 cells; further: potency means the concentration at half of the fitted maximal effect; nearly all actives have a fitted effect of over 30% in size
FMDV inh: foot and mouth disease virus antiviral activity; 410,000 compounds, 1.2% hits; AID 1159524; FMDV antiviral cell-based qHTS; Potency, µM (highest dose often 57.9 µM), inactives show top-dose activity change, negative = inhibition, usual class: inhibitors; calls by dose curve; tested in HEK293T cells; further: read-out not given here; potency means the concentration at half of the fitted maximal effect; nearly all actives have a fitted effect of over 45% in size
HCMV antiviral: blocks human cytomegalovirus replication. HFF cells, HCMV-luciferase reporter, 72 h; active compounds read low. activity change, negative = inhibition, % at 57.5 µM. 410,000 compounds, 4.5% hits. AID 1259415; in the data active means activity change below about -60%; inconclusive means no clear call, values can overlap the other calls; inactive means above about -39%
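Steps: HFFs plated, 16 h 37C; compounds added; HCMV-luciferase added to MOI 1 PFU/cell; 72 h 37C; OneGlo reagent, 5 min room temperature; luminescence read, normalized to controls.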
Vaccinia mCherry: vaccinia inhibition (mCherry reporter); Vaccinia virus mCherry reporter infection, fluorescence; Potency, µM (doses to about 36.5 µM), without a hit: at the highest dose activity change, negative = inhibition, usual class: inhibitors; 310,000 compounds, 0.63% hits; AID 720579; calls by dose curve; tested in A549 cells; further: potency means the concentration at half of the fitted maximal effect; nearly all actives have a fitted effect of over 35% in size
LASV entry inh: blocks Lassa virus binding to or entry into cells | Lassa virus pseudotype entry inhibition, cell reporter | Potency, µM (top dose mostly 37.9 µM), for the others: top-dose activity change, negative = inhibition, actives largely listed as inhibitors | 300,000 compounds, 1.2% hits | AID 540256; calls by dose curve; tested in HEK293 cells; further: potency means the concentration at half of the fitted maximal effect; nearly all actives have a fitted effect of over 50% in size
An asterisk follows results filed as active; i = inactive; ? = inconclusive; / = not tested or not shown; [ ] = another dose, or the depositor's remark. On the % scale 0 is the no-effect control and ±100 the full control effect.

SMILES	Marburg entry inh	VACV Venus inh	FMDV inh	HCMV antiviral	Vaccinia mCherry	LASV entry inh
CN(C)S(=O)(=O)c1cc(NC(=O)c2ccc(-n3ccnc3)c([N+](=O)[O-])c2)ccc1Cl	?	-11%	?	-71*	-3%	?
O=C(C(=Cc1ccccc1)CN1CCCCC1)c1ccccc1	?	?	3.5µM*	-76*	-27%	3.5µM*
COc1ccc(/C=N/NC(=O)c2ccc(Br)cc2)c(OC)c1	-3%[46.1 µM]	-12%	26%	?	-22%	-19%[46.1 µM]
O=C(NCc1ccccc1)C(c1ccc(Cl)cc1)N(C(=O)c1csnn1)C1CC1 (stereo unspecified)	-6%[46.1 µM]	-9%	18%	-63*	-6%	12%[46.1 µM]
Cc1ccc(CN(C(=O)COc2cccc([N+](=O)[O-])c2)c2ccccn2)cc1	?	-5%	-8%	-6	-17%	-30%[46.1 µM]
Cc1nc(SCC(=O)NCc2ccccc2)c2c(=O)n(C)c(=O)n(C)c2n1	/	3%	32µM*	-20	5%	/
CCOC(=O)c1cnc2ccccc2c1Nc1ccc2c(c1)OCCO2	-29%	-13%	?	-70*	i	-25%
CCc1nnc(SC(CC)C(=O)Nc2cccc(OC)c2)c2cc3oc(C)cc3n12 (stereo unspecified)	/	-17%	-23%	-3	-10%	-22%[46.1 µM]
CCN(CC)CCN1C(=O)C(=O)/C(=C(\O)c2ccc(Cl)cc2)[C@@H]1c1ccncc1	2%	/	/	/	/	/
Cc1ccc(NC(=O)C(C)Oc2ccccc2)cc1S(=O)(=O)N1CCCCCC1 (stereo unspecified)	/	/	-25%	-21	/	/
COc1cccc(/C=N/Nc2snc(SC)c2C#N)c1O	?	7.9µM*	?	-98*	10µM*	?
COc1c(C)cc(Br)cc1C(=O)Nc1ccc(Cc2ccncc2)cc1	?	-9%	?	-72*	-2%	-28%[46.1 µM]
O=c1[nH]c2ccc(NCc3ccc(-c4ccccc4F)o3)cc2[nH]1	-29%[46.1 µM]	-24%	-15%	-7	?	-1%[46.1 µM]
CCOc1ccc(NC(=O)C2CCN(S(=O)(=O)c3c(C)noc3/C=C/c3cccs3)CC2)cc1	20%[46.1 µM]	-16%	-23%	3	-8%	8%[46.1 µM]
COc1ccc(-c2ccc(OC)c([C@H]3[C@H]4C=CC[C@@H](C)[C@@H]4C(=O)N3Cc3ccccc3)c2)cc1OC	/	?	0%	37	-17%	/
CC(C)c1nc2oc3c(NCCO)ncnc3c2c2c1COC(C)(C)C2	/	/	-9%	40	/	/
CCOC(=O)CSc1nc(C)cc(C)n1	?	-24%	-4%	21	/	15%
O=C(Nc1cccc([N+](=O)[O-])c1)OCc1ccc2c(c1)OCO2	/	/	/	9	/	/
O=C1C(n2ccc3ccccc32)c2cc(OC(F)(F)F)ccc2N1Cc1ccc(C(F)(F)F)cc1 (stereo unspecified)	/	/	/	-89*	/	/
COc1cccc(OCc2cc(C3Nc4ccccc4C(=O)N3c3ccccc3)ccc2OC)c1 (stereo unspecified)	/	-5%	/	/	-13%	/
COc1ccc(C(CCNCc2ccc(OC(C)C)cc2)C(C)C)cc1 (stereo unspecified)	?	-14%	?	-79*	-14%	?
COc1ccc(S(=O)(=O)Nc2cccc(S(=O)(=O)N3CCCCCC3)c2)cc1	4%	-7%	25%	6	-14%	-11%
CC(C)(C)C1CCc2nc(NC(=O)COc3ccccc3[N+](=O)[O-])sc2C1 (stereo unspecified)	28%[46.1 µM]	1%	-27%	-91*	i	-22%[46.1 µM]
O=C(Nc1ccccc1)Nc1nnc(CSCc2ccccc2Cl)s1	-2%	?	0%	?	?	-5%
COc1ccccc1CN1CCCC(C(=O)c2ccccc2OC)C1 (stereo unspecified)	?	-3%	-13%	3	?	?
O=C(O)c1ccc(N2C(=O)/C(=C/c3ccc(-c4ccc([N+](=O)[O-])cc4)o3)C=C2c2ccccc2)cc1	-15%[46.1 µM]	177%	16µM*	/	-7%	-5%[46.1 µM]
CSc1ncc(C(=O)N2CCN(c3ccc(Cl)cc3)CC2)c(C)n1	/	-16%	?	-25	-9%	6%[46.1 µM]
CCOc1ccc(C(=O)Nc2ccc(S(=O)(=O)N3CCCCC3c3cccnc3)cc2)cc1 (stereo unspecified)	/	?	32µM*	-89*	-24%	?
CCNC(=S)N1CCNC(=O)C1CC(=O)OC (stereo unspecified)	6%[46.1 µM]	-19%	?	-72*	-10%	11%[46.1 µM]
CN(c1ccccc1)c1ccc(/C=C(\C#N)c2nnc3n2CCCCC3)cc1[N+](=O)[O-]	?	12%	-8%	-78*	-6%	7.1µM*
